Data published in PubChem BioAssay (Tox21).
Where “and” joins values, the source holds several entries; their conditions need not be identical. Identical values can stand only once. Records with an inconclusive call do not appear. Some structures have more than one record in an assay (separate samples or runs), and their calls can disagree. Calls of active or inactive are those of the source. Unless noted, the call rests on the fitted dose curve; in most records, active means well fitted curve in the direction sought with a large enough effect in the repeat runs; inconclusive means weak or mixed curves; inactive means no such curve, though single readings can be large; an effect the other way counts as inactive or inconclusive.

What was measured:
[1] = qHTS assay to identify small molecule agonists of H2AX - cell viability counter screen (AID 1224847; calls by dose curve; further: nearly all actives have a fitted effect of over 30% in size; further: potency means the concentration at half of the fitted maximal effect)
Method in brief: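 Quantitative HTS viability measurement: CHO-K1 wild-type cells in serum (10% FBS) medium, short 3 hr drug exposure at 37C with 0.76% DMSO, CellTiter-Glo luminescent detection.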

[2] = qHTS assay to identify small molecule agonists of the estrogen related receptor (ERR) signaling pathway from Tox21 library (AID 1224849; calls by dose curve; further: on the % scale 0 is the no-effect control and ±100 the full control effect; nearly all actives have a fitted effect of over 15% in size); details: ERR reporter cell line, ONE-Glo luciferase, 18 h
Method in brief: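 ERR reporter cells (NTP line) pre-incubated 6 hours at 37 C, then exposed to compounds for 18 hours at 37 C. ONE-Glo luciferase luminescence was read after 30 minutes at room temperature.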

[3] = qHTS RealTime-Glo MT Cell Viability Assay in HepG2 cells - 24 hour (AID 1224867); further: nearly all actives have a fitted effect of over 50% in size; further: potency means the concentration at half of the fitted maximal effect
Method in brief: (§1)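 Compound treatment began 5 h after plating HepG2 cells (600/well) with NanoLuc luciferase and prosubstrate. Plates stayed at 37 C for 40 h; luminescence was captured at six time points, 0 h through 40 h.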

[4] = qHTS RealTime-Glo MT Cell Viability Assay in HEK293 cells - 32 hour (AID 1224868); further: potency means the concentration at half of the fitted maximal effect; nearly all actives have a fitted effect of over 50% in size
Method in brief: (§2)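 Quantitative high-throughput screen of the Tox21 10K library in HEK293: cells and RealTime-Glo reagents plated together, compound added at 5 h, luminescence monitored through 40 h at 37 C.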

[5] = A CellTox Green Cytotoxicity Assay to monitor cytotoxicity in HEK293 cells - 0 hour (AID 1224869); further: on the % scale 0 is the no-effect control and ±100 the full control effect; nearly all actives have a fitted effect of over 50% in size
Method in brief: (§3)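 HEK293 cells, 600/well, were preincubated 5 hours and then exposed to compounds at 37 C for up to 40 hours. A cell-impermeant cyanine dye staining dead-cell DNA was read by fluorescence at 0, 8, 16, 24, 32 and 40 h time points.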

[6] = qHTS RealTime-Glo MT Cell Viability Assay in HepG2 cells - 40 hour (AID 1224870); further: nearly all actives have a fitted effect of over 50% in size; further: potency means the concentration at half of the fitted maximal effect
Method in brief: (§4)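 HepG2 cells mixed with RealTime-Glo MT reagents (NanoLuc plus cell-permeant prosubstrate) were seeded at 600 cells/well, incubated 5 h at 37 C/5% CO2, then pinned with compounds in DMSO; nonlytic luminescence tracked viability during 40 h treatment.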

[7] = A CellTox Green Cytotoxicity Assay to monitor cytotoxicity in HEK293 cells - 40 hour (AID 1224871); further: nearly all actives have a fitted effect of over 45% in size; further: potency means the concentration at half of the fitted maximal effect
Method in brief: as §3

[8] = qHTS RealTime-Glo MT Cell Viability Assay in HEK293 cells - 16 hour (AID 1224872); further: nearly all actives have a fitted effect of over 50% in size; further: potency means the concentration at half of the fitted maximal effect
Method in brief: as §2

[9] = qHTS RealTime-Glo MT Cell Viability Assay in HepG2 cells - 8 hour (AID 1224873); further: nearly all actives have a fitted effect of over 55% in size; further: potency means the concentration at half of the fitted maximal effect
Method in brief: as §4

[10] = qHTS RealTime-Glo MT Cell Viability Assay in HEK293 cells - 40 hour (AID 1224874); details: RealTime-Glo luminescence; max response: stronger effect = lower value
Method in brief: (§5)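 600 cells/well were plated with the nonlytic NanoLuc/prosubstrate reagent, pre-incubated 5 h, then given 23 nL of compound in DMSO. Incubation at 37 C for 40 h, with luminescence from viable-cell-reduced substrate read repeatedly from 0 h.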

[11] = A CellTox Green Cytotoxicity Assay to monitor cytotoxicity in HEK293 cells - 24 hour (AID 1224875); further: nearly all actives have a fitted effect of over 45% in size; further: potency means the concentration at half of the fitted maximal effect; on activity change: on the % scale 0 is the no-effect control and ±100 the full control effect
Method in brief: as §3

[12] = qHTS RealTime-Glo MT Cell Viability Assay in HepG2 cells - 32 hour (AID 1224877); further: nearly all actives have a fitted effect of over 55% in size; further: potency means the concentration at half of the fitted maximal effect
Method in brief: as §1

[13] = A CellTox Green Cytotoxicity Assay to monitor cytotoxicity in HepG2 cells - 24 hour (AID 1224878); further: nearly all actives have a fitted effect of over 45% in size; further: potency means the concentration at half of the fitted maximal effect; on Cytotoxicity: on the % scale 0 is the no-effect control and ±100 the full control effect
Method in brief: (§6)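 HepG2 cells, 600/well, preincubated 5 h with CellTox Green dye, then exposed to Tox21 compounds in DMSO at 37 C for up to 40 h. Dead-cell DNA fluorescence read at the indicated time point.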

[14] = A CellTox Green Cytotoxicity Assay to monitor cytotoxicity in HEK293 cells - 32 hour (AID 1224881); further: nearly all actives have a fitted effect of over 40% in size; further: potency means the concentration at half of the fitted maximal effect
Method in brief: as §3

[15] = qHTS assay to identify small molecule antagonists of the estrogen related receptor (ERR) signaling pathway from Tox21 library (AID 1224848)
Method in brief: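 Screening used an ERR reporter line supplied by NTP, exposed for 18 h at 37 C to library compounds delivered in DMSO. Signal was luciferase luminescence developed with ONE-Glo at room temperature for 30 min.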

[16] = A CellTox Green Cytotoxicity Assay to monitor cytotoxicity in HepG2 cells - 16 hour (AID 1224876); further: nearly all actives have a fitted effect of over 45% in size; further: potency means the concentration at half of the fitted maximal effect
Method in brief: as §6

[17] = A CellTox Green Cytotoxicity Assay to monitor cytotoxicity in HepG2 cells - 40 hour (AID 1224879); further: nearly all actives have a fitted effect of over 40% in size; further: potency means the concentration at half of the fitted maximal effect
Method in brief: as §6

[18] = qHTS RealTime-Glo MT Cell Viability Assay in HEK293 cells - 0 hour (AID 1224880)
Method in brief: as §5

[19] = qHTS assay to identify small molecule agonists of the hypoxia (HIF-1) signaling pathway (AID 1224846; active means well fitted activation curve with a large enough effect in the signal ratio in the repeat runs, not every such curve was filed as active; the % refers to the signal ratio; further: on the % scale 0 is the no-effect control and ±100 the full control effect)
Method in brief: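 HRE-bla ME-180 beta-lactamase reporter cells in medium with 0.5% dialyzed FBS, pre-incubated 5 h then exposed to compounds 17 h at 37C, 5% CO2; reporter induction read with CCF4-AM FRET substrate.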

[20] = at 92.4 µM (top of the series) unless noted

O=C(c1ccc(F)cc1)C1CCN(CCn2c(=O)[nH]c3ccccc3c2=O)CC1
active: Potency [4] 9.52 µM | Potency [8] 8.49 µM | Potency [10] 9.52 µM
inactive: Potency [1] | activity change, positive = activation [2, 20] -25.2% [at 42.5 µM] | Potency [3] | Potency [5] | Potency [6] | Potency [7] | Potency [9] | Potency [11] | Potency [12] | Potency [13] | Potency [14]

Nc1ccc(N)c2ccccc12
active: Potency [1] 101 µM | Potency [15] 27.3 µM | Potency [8] 54.9 µM | Potency [16] 54.9 µM | Potency [13] 54.9 µM | Potency [17] 54.9 µM
inactive: Potency [5] | Potency [11] | Potency [18]

CC1=C(C(=O)OC(C)C)C(c2cccc([N+](=O)[O-])c2)C(C(=O)OC2CN(C(c3ccccc3)c3ccccc3)C2)=C(N)N1 (stereo not drawn)
inactive: activity change, positive = activation [2, 20] -68.1% [at 42.5 µM] | Potency [5] | Potency [7] | Potency [11] | Potency [18] | Potency [14]
active: Potency [1] 55.2 µM | Potency [15] 26.6 µM | Potency [3] 21.3 µM | Potency [6] 23.9 µM | Potency [12] 21.3 µM | Potency [13] 23.9 µM | Potency [17] 23.9 µM

Clc1ccccc1C(c1ccccc1)(c1ccccc1)n1ccnc1
inactive: activity change, positive = activation ([2]; at 42.5 µM (top of the series)) -60.3% | activity change, positive = activation ([2]; at 92.4 µM (top of the series)) -72.6% | Potency [5] | Potency [18]
40.1 µM (active) and inactive: Potency [1]
24.5 µM (active) and inactive: Potency [6] | Potency [12]
43.6 µM (active) and inactive: Potency [7] | Potency [14]
27.5 µM (active) and inactive: Potency [9]
active: Potency [15] 3.86 µM and 11.9 µM | Potency [4] 21.9 µM and 6.74 µM | Potency [8] 27.5 µM | Potency [10] 19.5 µM and 6.74 µM
21.9 µM (active) and inactive: Potency [3] | Potency [13] | Potency [17]

CCCCCCCCCCCC[N+](C)(C)CCCCCCCCCCCC
active: Potency [1] 28.4 µM | Potency [15] 13.7 µM | Potency [3] 7.76 µM | Potency [4] 5.49 µM | Potency [6] 6.92 µM | Potency [7] 17.4 µM | Potency [8] 11 µM | Potency [9] 12.3 µM | Potency [10] 3.89 µM | Potency [11] 15.5 µM | Potency [16] 9.77 µM | Potency [12] 7.76 µM | Potency [13] 7.76 µM | Potency [17] 7.76 µM | Potency [14] 15.5 µM
inactive: activity change, positive = activation [2, 20] -72.6% | Potency [5] | Potency [18]

CC(C)CCCCCCCCCCCCCCC(=O)O
active: Potency [1] 1.6 µM
inactive: activity change, positive = activation [2, 20] -17% | Potency [3] | Potency [5] | Potency [6] | Potency [7] | Potency [8] | Potency [9] | Potency [11] | Potency [16] | Potency [13] | Potency [17] | Potency [14]

CCC(C)Nc1ccc(NC(C)CC)cc1 (stereo not drawn)
inactive: activity change, positive = activation [2, 20] -80.2% | Potency [5]
active: Potency [1] 23 µM | Potency [15] 6.23 µM | Potency [3] 17.7 µM | Potency [4] 4.45 µM | Potency [6] 17.7 µM | Potency [7] 12.5 µM | Potency [8] 4.45 µM | Potency [9] 19.9 µM | Potency [10] 3.97 µM | Potency [11] 17.7 µM | Potency [16] 35.3 µM | Potency [12] 17.7 µM | Potency [13] 22.3 µM | Potency [17] 17.7 µM | Potency [14] 12.5 µM

Oc1ccc(C2(c3ccc(O)cc3)CC3CC2C2CCCC32)cc1 (stereo not drawn)
active: Potency [1] 86.2 µM | Potency [15] 58.7 µM | Potency [4] 41.9 µM | Potency [10] 41.9 µM
inactive: activity change, positive = activation [2, 20] -75.2% | Potency [3] | Potency [5] | Potency [6] | Potency [9] | Potency [16] | Potency [12] | Potency [13] | Potency [18]

CCCCCCCCCOC(=O)c1ccc(O)cc1
inactive: activity change, positive = activation [2, 20] -33.4% | Potency [5] | Potency [6] | Potency [12] | Potency [18]
active: Potency [1] 99.3 µM | Potency [4] 38.3 µM | Potency [7] 38.3 µM | Potency [8] 43 µM | Potency [10] 38.3 µM | Potency [11] 38.3 µM | Potency [16] 48.3 µM | Potency [17] 48.3 µM | Potency [14] 38.3 µM

CC/C(=C(\c1ccc(O)cc1)c1ccc(OCCN(C)C)cc1)c1ccccc1
inactive: activity change, positive = activation [2, 20] -78.4% | Potency [5] | Potency [18]
active: Potency [1] 90 µM | Potency [15] 48.7 µM | Potency [3] 61.8 µM | Potency [4] 19.5 µM | Potency [7] 43.8 µM | Potency [8] 24.6 µM | Potency [10] 17.4 µM | Potency [11] 49.1 µM | Potency [17] 55.1 µM | Potency [14] 43.8 µM

CCN(CC)CCNC(=O)c1c(C)[nH]c(/C=C2\C(=O)Nc3ccc(F)cc32)c1C
inactive: Potency [19] | Potency [18]
active: Potency [3] 21.3 µM | Potency [4] 10.7 µM | Potency [6] 15.1 µM | Potency [7] 23.9 µM | Potency [8] 10.7 µM | Potency [10] 8.49 µM | Potency [11] 23.9 µM | Potency [12] 19 µM | Potency [17] 9.52 µM | Potency [14] 23.9 µM
